Sampled rows, rich in hits. Any-hit rate of the full collection: about 2.3%.
Nrf2 inh – Nrf2 pathway inhibition; hit rate 2.1% among 360,000; AID 504444; Potency, µM (highest dose often 46 µM), usual class: inhibitors; A549 ARE-Fluc reporter, luciferase luminescence, 18-24 h; note: nearly all actives have a fitted effect of over 60% in size
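Quantitative HTS in A549 cells stably bearing an antioxidant response element-firefly luciferase construct. Inhibition of Nrf2-driven transcription was scored by luminescence after 18-24 h of compound exposure at 37 °C.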
A549 tox-1 – A549 cytotoxicity, counter-screen for Nrf2 inhibitors; A549 ARE-Fluc cells, CellTiter-Fluor viability, 18-24 h; Potency, µM (doses to about 46 µM), actives largely listed as inhibitors; hit rate 0.16% among 390,000; AID 504648
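A549 ARE_Fluc cells in 5% FBS OPTI-MEM were exposed to compounds in concentration-response for 18-24 h at 37 deg C. Viability was read by CellTiter-Fluor fluorescence (Ex 405/Em 525) after 30 min, before the luciferase read.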
Nrf2 ARE act – Nrf2 pathway activation; AREc32 ARE-luciferase reporter (MCF7-derived line), luminescence, 24 h; Potency, µM (doses to about 46.1 µM), hits mostly activators; hit rate 0.31% among 410,000; AID 624171; note: nearly all actives have a fitted effect of over 65% in size
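Luciferase luminescence (Steady-Glo, 30 min at room temperature) served as the read-out of ARE activation in AREc32 cells treated with compounds for 24 hr at 37 deg C.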
IL-2 act – IL-2 activation; IL-2 activation reporter assay, cell-based qHTS; stimulated with anti-CD3/CD4/CD28 beads; in transgenic mouse T cells; activation, % (series mostly up to about 46 µM); hit rate 0.065% among 360,000; AID 652025; in the data active = activation above about 50%; inconclusive = mostly about 30% to 49%
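Screening format: compound pinned onto unstimulated transgenic mouse T cells, 60 min incubation, then anti-CD3/anti-CD4/anti-CD28 bead stimulation for 18 hours at 37 degrees C, followed by EGFP and DsRed detection.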
FLuc enzyme inh – blocks purified firefly luciferase in Nrf2 counterscreen; shares compounds with Nrf2 inh; AID 720522; purified firefly luciferase, luminescence inhibition; hit rate 4% among 1,400; Potency, µM (series often up to 57.5 µM), hits mostly inhibitors; note: nearly all actives have a fitted effect of over 65% in size
Target sequence (P08659 whole entry, looked up): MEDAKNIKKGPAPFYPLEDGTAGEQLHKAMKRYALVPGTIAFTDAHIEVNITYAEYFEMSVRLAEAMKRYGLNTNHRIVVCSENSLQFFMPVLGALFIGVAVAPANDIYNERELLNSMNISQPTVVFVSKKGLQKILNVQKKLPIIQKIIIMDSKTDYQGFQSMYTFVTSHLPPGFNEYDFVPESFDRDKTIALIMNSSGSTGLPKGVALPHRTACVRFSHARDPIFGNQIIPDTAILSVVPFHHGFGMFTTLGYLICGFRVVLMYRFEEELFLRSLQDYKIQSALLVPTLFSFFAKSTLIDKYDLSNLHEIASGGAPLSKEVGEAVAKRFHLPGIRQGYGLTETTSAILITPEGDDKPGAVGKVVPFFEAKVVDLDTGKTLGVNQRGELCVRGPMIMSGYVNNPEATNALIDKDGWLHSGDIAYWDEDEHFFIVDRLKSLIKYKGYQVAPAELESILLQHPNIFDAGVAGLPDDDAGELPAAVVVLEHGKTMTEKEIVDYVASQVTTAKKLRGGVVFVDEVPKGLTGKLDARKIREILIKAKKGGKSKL
A549 tox-2 – counter-screen for Nrf2 inhibitors: cytotoxicity in A549 ARE cells | A549 ARE-Fluc cells, cytotoxicity counterscreen | shares compounds with Nrf2 inh | AID 720523 | hit rate 2% among 1,400 | Potency, µM (doses to about 46.1 µM), hits mostly inhibitors;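 note: cells exposed to compounds for 18 to 24 hours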
ARE-Fluc inh – Nrf2 inhibition confirmed, A549 ARE-luciferase; shares compounds with Nrf2 inh; A549 ARE-firefly luciferase reporter, luminescence; Potency, µM (series often up to 46.1 µM), hits mostly inhibitors; hit rate 74% among 1,400; note: nearly all actives have a fitted effect of over 65% in size
Numbers stand for hits; - = inactive; ? = inconclusive; . = not tested or not shown. Unless noted, calls come from the whole dose curve; as a rule, active = well fitted curve in the direction sought with a large enough effect; inconclusive = small, poorly fitted or top-dose-only effect, or another doubt; inactive = no such curve, though single readings can be large; an effect the other way counts as inactive or inconclusive.

SMILES	Nrf2 inh	A549 tox-1	Nrf2 ARE act	IL-2 act	FLuc enzyme inh	A549 tox-2	ARE-Fluc inh
COc1ccc(-n2c(-c3ccc(Br)cc3)c[n+]3c2CCCCC3)cc1	?	-	-	-	.	.	.
COc1ccc(CCNC(=O)c2ccc3c(c2)CCN3S(C)(=O)=O)cc1	-	-	-	.	.	.	.
Cc1ccc(S(=O)(=O)C2CCN(c3nc(-c4cccs4)nc4ccccc34)CC2)cc1	-	-	.	.	.	.	.
Cc1cccc(N2CCN(C(=O)c3ccc4nccnc4c3)CC2C)c1 (stereo not given)	-	-	-	-	.	.	.
O=C(Nc1ccc(N2CCN(C(=O)c3ccccc3)CC2)cc1)c1ccc2c(c1)OCCO2	?	-	-	-	.	.	.
Cc1cccc2c(=O)cc(CSc3ccccc3NC(=O)c3cccc(F)c3)[nH]c12	.	-	-	.	.	.	.
CCc1ccc2oc(-c3cc(N)ccc3Cl)nc2c1	?	-	-	-	.	.	.
CC1(C)CC2CC(C)(CN2C(=O)COC(=O)c2ccccc2C(F)(F)F)C1 (stereo not given)	3.7µM	-	-	-	-	-	-
COc1ccc(NC(=O)CN(C)C(=O)c2cccc(S(=O)(=O)N3CCN(c4ccc(F)cc4)CC3)c2)cc1	5.8µM	?	-	-	-	-	18µM
COC(=O)C1=C(C)NC(=O)C1(NC(=O)c1ccc(Cl)cc1)C(F)(F)F (stereo not given)	.	-	-	.	.	.	.
COc1ccc(Nc2nc(-c3cccs3)nc3ccccc23)cc1S(=O)(=O)N1CCOCC1	9.2µM	?	-	-	-	?	?
Cc1cccc(C)c1NC(=O)CN(C)C(=O)COc1cccc2c1OC(C)(C)C2	-	-	-	-	.	.	.
O=C(Nc1ccccc1)N1CCN(c2ccc(C(F)(F)F)cn2)CC1	6.5µM	-	-	-	-	-	9.2µM
COc1ccc(NC(=O)c2cc(S(=O)(=O)N3CCCC3)cn2C)cc1Cl	3.7µM	-	-	-	-	-	-
Cc1cc(C)cc(N(C)S(=O)(=O)c2nnc(NC(=O)COc3ccc(Cl)cc3)s2)c1	?	-	-	.	.	.	.
O=[N+]([O-])c1cccc(S(=O)(=O)N2CCN(S(=O)(=O)c3ccc4c(c3)OCCO4)CC2)c1	-	-	.	.	.	.	.
Cc1nnsc1C(=O)NC1CCCc2c1cnn2-c1ccc(C(C)(C)C)cc1 (stereo not given)	2.1µM	?	-	-	?	-	.
CC(CC(=O)Nc1ccc(Cl)c(S(=O)(=O)N2CCOCC2)c1)c1ccccc1 (stereo not given)	7.3µM	-	-	-	-	-	3.3µM
COc1ccc(CC(=O)Nc2cccc(S(=O)(=O)N3CCCCCC3)c2)cc1OC	1.8µM	?	-	-	-	-	4.1µM
O=C(COC(=O)CCN1C(=O)/C(=C\C=C\c2ccccc2)SC1=S)Nc1ccc(Br)cc1	?	-	-	-	.	.	.
CNC(=S)Nc1ccc(N2CCN(c3ccc(C(F)(F)F)cn3)CC2)nc1	4.1µM	-	-	-	-	-	6.5µM
Fc1ccc(NC(=S)N2CCCN(c3ccc(C(F)(F)F)cn3)CC2)c(F)c1	2.9µM	-	-	-	-	-	5.8µM
COc1ccc(-c2nnc3ccc(SC(C)C)nn23)cc1OC	?	-	.	.	.	.	.
CCCCNc1c(-c2ccc(SC3CCCCC3)c(OC)c2)nc2ccc(C)cn12	?	?	-	-	.	.	.
COc1cccc(CNC(=O)c2cccc(S(=O)(=O)N3CCN(c4ccc(F)cc4)CC3)c2)c1	?	-	-	-	-	-	?
SMILES	Nrf2 inh	A549 tox-1	Nrf2 ARE act	IL-2 act	FLuc enzyme inh	A549 tox-2	ARE-Fluc inh
CSc1ccc(C2c3[nH]c4ccccc4c3CCN2C(=O)CCC2CCCC2)cc1 (stereo not given)	.	-	-	.	.	.	.
CCOc1ccc(-c2c[n+]3c(n2-c2ccccc2)CCCCC3)cc1	0.92µM	?	-	-	-	-	10µM
CN(C)c1nc(-c2ccccn2)nnc1-c1ccccc1	?	?	-	-	-	-	12µM
CCOc1ccccc1CN1CCC(Oc2ccc(C(=O)NCc3ccccn3)cc2)CC1	?	-	-	-	.	.	.
O=[N+]([O-])c1ccc(NN=C(Oc2ccccc2)c2ccc([N+](=O)[O-])cc2)cc1	.	.	-	-	.	.	.
COc1ccc(-c2cc(C)no2)cc1S(=O)(=O)N1CCOc2ccccc21	?	-	-	-	.	.	.
CCc1cnc2c(c1SCc1c(F)cccc1Cl)c(=O)n(C)c(=O)n2C	.	-	-	.	.	.	.
